For some of these results: Measured potencies and affinities stand elsewhere.
Legend:
Parameters in all cases: scale not given: direction of the effect not stated beside the values
[1] = molecular target: Protein translocase subunit SecA (Escherichia coli (strain K12)) (UniProt P10408); assay: Assay to Identify E. coli SecA ATPase Inhibitors; type: functional; details: 30 µM
[2] = molecular target: T1, Ubiquitin-activating enzyme e1, putative (Leishmania donovani (strain BPK282A1)) (UniProt E9BSI1); assay: Leishmania donovani Ubiquitin Activating Enzyme (LdE1); type: functional; details: 30 µM
T1 sequence (whole entry): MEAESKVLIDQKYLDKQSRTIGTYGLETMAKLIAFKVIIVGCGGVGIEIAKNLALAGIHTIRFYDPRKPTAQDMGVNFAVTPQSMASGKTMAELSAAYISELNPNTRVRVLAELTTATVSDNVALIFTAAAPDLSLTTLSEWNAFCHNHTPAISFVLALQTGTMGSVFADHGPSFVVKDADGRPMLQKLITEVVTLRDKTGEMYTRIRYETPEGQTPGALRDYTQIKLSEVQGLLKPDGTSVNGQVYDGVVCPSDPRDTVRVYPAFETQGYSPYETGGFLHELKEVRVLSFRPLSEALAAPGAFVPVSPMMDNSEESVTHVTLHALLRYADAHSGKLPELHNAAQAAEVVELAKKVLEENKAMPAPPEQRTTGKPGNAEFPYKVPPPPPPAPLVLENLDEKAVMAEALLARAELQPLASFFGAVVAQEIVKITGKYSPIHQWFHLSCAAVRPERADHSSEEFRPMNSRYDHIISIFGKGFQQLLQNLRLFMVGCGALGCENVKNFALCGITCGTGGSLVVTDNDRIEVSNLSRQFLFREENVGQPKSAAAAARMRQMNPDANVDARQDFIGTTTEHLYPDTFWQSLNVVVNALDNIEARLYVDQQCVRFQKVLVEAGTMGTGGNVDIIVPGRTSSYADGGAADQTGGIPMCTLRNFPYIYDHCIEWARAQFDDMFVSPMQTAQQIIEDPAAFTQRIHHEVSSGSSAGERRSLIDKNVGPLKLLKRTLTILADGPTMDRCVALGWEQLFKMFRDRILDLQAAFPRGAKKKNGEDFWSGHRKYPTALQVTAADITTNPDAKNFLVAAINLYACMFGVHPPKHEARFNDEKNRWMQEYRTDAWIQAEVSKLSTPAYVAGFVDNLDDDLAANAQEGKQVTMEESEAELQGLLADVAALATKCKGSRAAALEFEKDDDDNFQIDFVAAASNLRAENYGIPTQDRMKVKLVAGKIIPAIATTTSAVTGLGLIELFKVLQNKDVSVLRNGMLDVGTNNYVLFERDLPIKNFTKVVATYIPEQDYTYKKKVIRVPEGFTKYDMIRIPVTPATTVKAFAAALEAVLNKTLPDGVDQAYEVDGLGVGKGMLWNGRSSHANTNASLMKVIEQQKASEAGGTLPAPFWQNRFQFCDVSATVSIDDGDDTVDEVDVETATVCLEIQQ

[3] = molecular target: AMP-activated protein kinase, AMPK (Homo sapiens) (UniProt P54646+O43741+P54619+Q9UGJ0+Q9Y478+Q13131+Q9UGI9); assay: AMP-dependent Kinase enzyme assay. An in vitro enzyme assay that detects ADP turnover that is directly proportional to AMPK activity. This uses naive AMPK that is activated during the assay with MK-8722; type: functional; details: 30 µM
[4] = molecular target: Sialic acid-binding Ig-like lectin 9 (Homo sapiens) (UniProt Q9Y336); assay: Hs-Siglec9 ALPHAscreen SOP 20170721; details: 10 µM
Sialic acid-binding Ig-like lectin 9 (Homo sapiens), sequence (Q9Y336 whole entry): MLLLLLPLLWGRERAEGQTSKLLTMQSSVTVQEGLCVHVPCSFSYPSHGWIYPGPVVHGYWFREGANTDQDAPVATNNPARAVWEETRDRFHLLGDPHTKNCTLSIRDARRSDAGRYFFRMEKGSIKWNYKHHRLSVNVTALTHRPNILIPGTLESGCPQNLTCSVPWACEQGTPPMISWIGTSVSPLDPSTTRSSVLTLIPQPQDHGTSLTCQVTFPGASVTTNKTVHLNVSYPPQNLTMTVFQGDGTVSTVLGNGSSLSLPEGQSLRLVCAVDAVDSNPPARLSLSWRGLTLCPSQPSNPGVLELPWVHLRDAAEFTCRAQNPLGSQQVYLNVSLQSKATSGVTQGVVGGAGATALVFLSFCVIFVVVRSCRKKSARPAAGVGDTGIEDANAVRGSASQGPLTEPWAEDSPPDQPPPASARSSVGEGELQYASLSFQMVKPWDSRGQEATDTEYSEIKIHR

Trypanosoma cruzi = assay: Trypanosoma cruzi phosphomannomutase and mannose-1-phosphate guanylyltransferase assay; type: functional; details: 10 µM
[5] = molecular target: T2, Arginase-2, mitochondrial (Homo sapiens) (UniProt P78540); assay: in vitro enzyme assay to detect the production of urea directly proportional to the activity of Arginase II; type: functional; details: 33.3 µM; also: in the data most compounds retested in dose-response had high values
T2 sequence (whole entry): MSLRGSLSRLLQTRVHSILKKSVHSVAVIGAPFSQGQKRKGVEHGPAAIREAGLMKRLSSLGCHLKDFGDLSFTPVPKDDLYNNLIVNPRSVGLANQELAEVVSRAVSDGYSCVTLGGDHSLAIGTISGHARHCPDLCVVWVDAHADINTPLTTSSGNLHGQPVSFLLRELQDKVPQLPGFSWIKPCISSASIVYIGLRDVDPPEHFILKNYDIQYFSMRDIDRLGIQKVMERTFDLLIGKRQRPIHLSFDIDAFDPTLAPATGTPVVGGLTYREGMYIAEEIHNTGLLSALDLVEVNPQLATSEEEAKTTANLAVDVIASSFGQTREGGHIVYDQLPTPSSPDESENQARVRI

[6] = molecular target: T3, Proteasome subunit beta (Trypanosoma cruzi) (UniProt O96673); assay: Trypanosoma cruzi proteasome chymotrypsin-like activity (TcProtChymo) assay.; also: in the data most compounds retested in dose-response had high values; type: functional; details: 9.37 µM
T3 sequence (whole entry): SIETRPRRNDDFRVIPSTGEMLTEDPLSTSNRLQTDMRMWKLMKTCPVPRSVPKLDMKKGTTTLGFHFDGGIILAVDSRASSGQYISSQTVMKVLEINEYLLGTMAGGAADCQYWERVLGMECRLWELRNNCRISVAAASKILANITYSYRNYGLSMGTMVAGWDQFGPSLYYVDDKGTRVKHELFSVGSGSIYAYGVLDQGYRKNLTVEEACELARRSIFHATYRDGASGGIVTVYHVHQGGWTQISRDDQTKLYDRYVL

Homo sapiens = organism: Homo sapiens; assay: To identify inhibition of the IFN signalling (Jak-Stat) pathway via expression of an eGFP reporter gene under the control of an IFN-stimulated response element (ISRE) containing MxA promoter.; type: functional; details: 30 µM
[7] = molecular target: T4, Tyrosyl-tRNA synthetase, putative (Trypanosoma cruzi (strain CL Brener)) (UniProt Q4DSP6); assay: Trypanosoma cruzi tyrosyl tRNA synthetase (TcYRS) _High Tyrosine SOP; type: functional; details: 30 µM; also: in the data most compounds retested in dose-response had high values
T4 sequence (whole entry): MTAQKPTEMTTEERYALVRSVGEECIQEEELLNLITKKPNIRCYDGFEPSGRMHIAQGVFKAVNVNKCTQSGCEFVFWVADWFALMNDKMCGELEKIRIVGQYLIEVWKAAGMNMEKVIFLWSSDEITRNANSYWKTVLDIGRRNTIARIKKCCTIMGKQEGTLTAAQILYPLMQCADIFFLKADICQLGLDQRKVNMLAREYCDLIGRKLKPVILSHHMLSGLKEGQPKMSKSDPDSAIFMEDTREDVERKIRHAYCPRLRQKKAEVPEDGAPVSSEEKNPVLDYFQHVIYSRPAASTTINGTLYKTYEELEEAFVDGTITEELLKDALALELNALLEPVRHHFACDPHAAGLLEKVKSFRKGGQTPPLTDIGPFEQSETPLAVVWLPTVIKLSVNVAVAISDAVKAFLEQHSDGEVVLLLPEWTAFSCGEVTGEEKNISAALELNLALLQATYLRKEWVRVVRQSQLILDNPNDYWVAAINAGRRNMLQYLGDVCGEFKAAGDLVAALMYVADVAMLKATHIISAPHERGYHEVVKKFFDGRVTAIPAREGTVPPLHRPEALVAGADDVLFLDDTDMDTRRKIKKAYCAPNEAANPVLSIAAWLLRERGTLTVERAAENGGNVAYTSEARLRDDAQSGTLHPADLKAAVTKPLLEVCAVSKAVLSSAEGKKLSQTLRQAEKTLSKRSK

[8] = molecular target: T4, Tyrosyl-tRNA synthetase, putative (Trypanosoma cruzi (strain CL Brener)); assay: Trypanosoma cruzi tyrosyl tRNA synthetase (TcYRS) SOP; type: functional; details: 30 µM
[9] = molecular target: Chromo domain-containing protein 1 (Saccharomyces cerevisiae (strain ATCC 204508 / S288c) (Baker's yeast)) (UniProt P32657); assay: ScCHD-1 Enzyme Inhibition Assay; type: functional; details: 30 µM; also: in the data most compounds retested in dose-response had high values
Chromo domain-containing protein 1 (Saccharomyces cerevisiae (strain ATCC 204508 / S288c) (Baker's yeast)), sequence (P32657 whole entry, the tested form may be a part): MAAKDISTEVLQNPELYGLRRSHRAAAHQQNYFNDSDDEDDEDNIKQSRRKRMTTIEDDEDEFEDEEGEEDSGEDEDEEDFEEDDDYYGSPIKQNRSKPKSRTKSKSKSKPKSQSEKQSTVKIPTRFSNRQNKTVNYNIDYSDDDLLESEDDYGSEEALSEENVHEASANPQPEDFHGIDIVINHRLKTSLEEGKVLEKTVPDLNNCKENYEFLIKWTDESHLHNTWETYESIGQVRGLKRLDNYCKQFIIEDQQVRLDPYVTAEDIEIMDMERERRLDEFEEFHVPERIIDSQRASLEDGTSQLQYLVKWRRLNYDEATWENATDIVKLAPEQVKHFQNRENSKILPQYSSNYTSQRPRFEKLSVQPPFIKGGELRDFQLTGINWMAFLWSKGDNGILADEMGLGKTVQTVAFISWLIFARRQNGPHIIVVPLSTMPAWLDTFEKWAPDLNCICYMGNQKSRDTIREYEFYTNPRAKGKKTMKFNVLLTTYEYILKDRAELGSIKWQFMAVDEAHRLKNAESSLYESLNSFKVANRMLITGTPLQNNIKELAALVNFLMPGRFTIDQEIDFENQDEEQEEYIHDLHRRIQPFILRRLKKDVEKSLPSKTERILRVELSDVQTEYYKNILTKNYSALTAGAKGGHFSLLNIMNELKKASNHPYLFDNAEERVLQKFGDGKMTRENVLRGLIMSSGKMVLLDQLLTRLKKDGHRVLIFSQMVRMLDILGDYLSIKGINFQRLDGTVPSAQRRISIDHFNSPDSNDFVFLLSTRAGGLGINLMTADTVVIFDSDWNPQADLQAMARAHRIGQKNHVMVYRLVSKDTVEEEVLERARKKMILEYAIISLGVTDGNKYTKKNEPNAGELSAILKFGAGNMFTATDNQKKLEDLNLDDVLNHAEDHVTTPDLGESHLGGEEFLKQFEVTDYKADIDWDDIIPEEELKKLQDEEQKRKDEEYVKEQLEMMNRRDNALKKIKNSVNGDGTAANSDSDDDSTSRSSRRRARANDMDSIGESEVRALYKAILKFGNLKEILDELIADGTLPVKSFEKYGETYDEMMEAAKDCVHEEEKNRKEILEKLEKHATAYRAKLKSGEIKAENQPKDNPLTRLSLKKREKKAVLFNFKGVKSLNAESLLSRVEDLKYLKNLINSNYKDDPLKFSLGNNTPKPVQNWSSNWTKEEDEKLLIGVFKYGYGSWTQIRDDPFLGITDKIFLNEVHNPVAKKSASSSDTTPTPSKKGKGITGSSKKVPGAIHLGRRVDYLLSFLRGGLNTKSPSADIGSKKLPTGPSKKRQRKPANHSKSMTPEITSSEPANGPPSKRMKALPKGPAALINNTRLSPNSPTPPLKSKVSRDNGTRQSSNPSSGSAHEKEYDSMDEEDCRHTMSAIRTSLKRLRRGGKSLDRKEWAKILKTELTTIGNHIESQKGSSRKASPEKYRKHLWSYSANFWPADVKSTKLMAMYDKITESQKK

Protein translocase subunit SecA (Escherichia coli (strain K12)), sequence (P10408 whole entry): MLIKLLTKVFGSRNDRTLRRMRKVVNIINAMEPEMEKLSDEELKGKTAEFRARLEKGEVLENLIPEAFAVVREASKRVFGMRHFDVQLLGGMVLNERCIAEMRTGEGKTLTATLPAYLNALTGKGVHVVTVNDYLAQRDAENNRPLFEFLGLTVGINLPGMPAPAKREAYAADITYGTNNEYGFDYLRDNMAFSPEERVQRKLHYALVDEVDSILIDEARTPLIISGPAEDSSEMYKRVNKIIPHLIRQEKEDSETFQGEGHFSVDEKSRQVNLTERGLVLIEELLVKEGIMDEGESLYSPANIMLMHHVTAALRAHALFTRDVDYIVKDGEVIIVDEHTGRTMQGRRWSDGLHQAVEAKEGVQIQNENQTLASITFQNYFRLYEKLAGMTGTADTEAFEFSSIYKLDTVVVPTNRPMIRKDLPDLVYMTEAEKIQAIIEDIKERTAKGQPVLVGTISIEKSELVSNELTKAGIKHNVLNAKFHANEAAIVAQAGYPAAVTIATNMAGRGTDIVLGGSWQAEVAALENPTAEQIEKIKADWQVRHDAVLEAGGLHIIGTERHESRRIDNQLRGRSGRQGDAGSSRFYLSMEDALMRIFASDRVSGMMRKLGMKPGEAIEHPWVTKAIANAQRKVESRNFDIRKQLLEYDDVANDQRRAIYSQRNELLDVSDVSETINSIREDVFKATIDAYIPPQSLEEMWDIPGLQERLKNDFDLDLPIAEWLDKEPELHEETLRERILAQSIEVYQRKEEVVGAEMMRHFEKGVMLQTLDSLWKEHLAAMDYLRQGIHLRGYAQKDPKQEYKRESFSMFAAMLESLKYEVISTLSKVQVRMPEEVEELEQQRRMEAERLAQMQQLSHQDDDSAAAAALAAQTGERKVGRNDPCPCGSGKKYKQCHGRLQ

Row | SMILES | Percent Effect [1] | Percent Effect [2] | Percent Effect [3] | Percent Effect [4] | Percent Effect (Trypanosoma cruzi) | Percent Effect [5] | Percent Effect [6] | Percent Effect (Homo sapiens) | Percent Effect [7] | Percent Effect [8] | Percent Effect [9]
1 | COc1ccc(S(=O)(=O)NCc2cccnc2N(C)C)cc1F | -1.87% | 20.2% | -8.9% | -2.51% | 2.74% | 6.08% | 4.18% | 21.9% | 8.37% | 24.1% | -5.49%
2 | Cc1n[nH]c(C)c1C1COCCN1C(=O)Cc1cccc(F)c1 (stereo unspecified) | 1.02% | -2.74% | 2.69% | 0.561% | -6.46% | 2.73% | 2.13% | -1.33% | -1.07% | -2.5% | -1.14%
3 | Cc1ccn(-c2ccc(C(=O)N3CCCC(C(N)=O)C3)cc2)n1 (stereo unspecified) | -6.07% | 10.1% | -10.5% | 3.7% | -5% | -1.9% | 5.16% | 28.1% | 0.493% | 8.86% | -4.17%
4 | COc1c(C2CCCN2Cc2csc(C(C)C)n2)c(C)nn1C (stereo unspecified) | -0.655% | 18.2% | -4.6% | -3.17% | -8.99% | 4.63% | 17.6% | 37.8% | 1.94% | 2.44% | -7.12%
5 | CN(C)CC(=O)N1CCOC2(CCCN(c3ncccc3F)C2)C1 (stereo unspecified) | -5.7% | 8.11% | 1.61% | 5.4% | 0% | 1.25% | 4.48% | 8.63% | 7.92% | 13.4% | -5.27%
6 | COCCN1CCC2(CCN(Cc3nccs3)CC2)C1=O | -1.23% | -2.67% | -1.24% | 5.18% | -5.79% | -11.7% | 2.91% | -7.71% | 6.25% | 2.5% | 0.122%
7 | Cc1noc(C)c1-c1cncc(C2CCCN2Cc2ccncc2)n1 (stereo unspecified) | 1.38% | 1.35% | 12% | 8.81% | 0.79% | 0.696% | 6.08% | 32.8% | 2.15% | 1.3% | -9.13%
8 | O=C(NS(=O)(=O)c1cc(Cl)sc1Cl)c1cccc2c1OCCO2 | -8.74% | -11% | 3.09% | -2.91% | -6.07% | -1.36% | 13.5% | 24.9% | -22.6% | -42.5% | -4.53%
9 | CC(C)C1CN(c2ncc(F)cn2)CCC(=O)N1Cc1ccc(F)cc1 (stereo unspecified) | -2.05% | 12.5% | -4.48% | 14.3% | 6.51% | 8.83% | 13.3% | -7.42% | 9.47% | 15.4% | -4.54%
10 | O=C(NCC1CC1)Nc1cccc(N2CCN(CC3CC3)CC2)c1 | -6.91% | 13.5% | -7.28% | 31.9% | 5.38% | 1.24% | 6.78% | -5.11% | 3.23% | 16.1% | -13.1%
11 | Cc1nn(C)c(C)c1C1CCCN1CC(=O)Nc1ccncc1 (stereo unspecified) | -3.89% | -2.7% | -12% | -1.63% | -3.49% | 4.41% | -2.88% | 7.51% | -0.493% | -11.1% | 4.66%

Reference: ChEMBL document CHEMBL3988442, “University of Dundee, Small-Polar-MMV Screening Library” (2021)
